Results filed as inconclusive are left out. Active and inactive are the calls of the source. Unless noted, calls come from the whole dose curve; as a rule, active = well fitted curve in the direction sought with a large enough effect in the repeat runs; inconclusive = weak or mixed curves; inactive = no such curve, though single readings can be large; an effect the other way counts as inactive or inconclusive.
Columns and labels:
[1] = molecular target: Progesterone receptor (Homo sapiens) (UniProt P06401); assay: qHTS assay to identify small molecule agonists of the progesterone receptor (PR) signaling pathway (AID 1346784; calls by dose curve; note: nearly all actives have a fitted effect of over 30% in size)
Chain of Progesterone receptor (Homo sapiens) (P06401 whole entry, looked up): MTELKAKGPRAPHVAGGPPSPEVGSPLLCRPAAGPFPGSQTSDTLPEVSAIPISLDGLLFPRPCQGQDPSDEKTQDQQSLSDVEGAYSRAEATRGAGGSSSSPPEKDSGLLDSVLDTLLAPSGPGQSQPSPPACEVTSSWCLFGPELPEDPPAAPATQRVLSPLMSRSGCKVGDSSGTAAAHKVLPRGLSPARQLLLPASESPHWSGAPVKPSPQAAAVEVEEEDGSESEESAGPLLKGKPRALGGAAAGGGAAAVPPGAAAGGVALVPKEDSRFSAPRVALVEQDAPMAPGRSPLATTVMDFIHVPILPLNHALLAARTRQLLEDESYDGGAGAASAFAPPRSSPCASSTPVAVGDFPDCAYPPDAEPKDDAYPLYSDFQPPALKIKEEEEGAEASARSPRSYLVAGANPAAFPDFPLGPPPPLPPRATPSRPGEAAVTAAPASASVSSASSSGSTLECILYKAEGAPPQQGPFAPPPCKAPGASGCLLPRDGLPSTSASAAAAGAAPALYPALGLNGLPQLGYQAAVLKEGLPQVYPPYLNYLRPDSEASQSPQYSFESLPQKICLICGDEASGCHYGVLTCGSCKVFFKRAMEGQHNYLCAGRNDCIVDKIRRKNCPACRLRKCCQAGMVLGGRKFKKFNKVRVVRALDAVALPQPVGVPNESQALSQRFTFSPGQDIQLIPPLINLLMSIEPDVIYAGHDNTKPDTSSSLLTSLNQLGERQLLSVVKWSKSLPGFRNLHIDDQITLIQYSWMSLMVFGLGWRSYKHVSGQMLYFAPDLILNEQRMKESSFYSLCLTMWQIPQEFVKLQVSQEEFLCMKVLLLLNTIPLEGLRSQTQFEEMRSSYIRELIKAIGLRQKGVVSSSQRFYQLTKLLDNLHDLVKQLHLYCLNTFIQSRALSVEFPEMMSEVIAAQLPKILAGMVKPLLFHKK
Outline: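 Agonist qHTS: compounds pinned onto 3,000 PR-UAS-bla HEK 293T cells per well in charcoal-stripped serum medium, 16hr at 37C, then beta-lactamase activity measured by LiveBLAzer FRET fluorescence after 2 hours at room temperature.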

[2] = molecular target: Progesterone receptor (Homo sapiens) (UniProt P06401); assay: qHTS assay to identify small molecule antagonists of the progesterone receptor (PR) signaling pathway (AID 1346795; active = well fitted inhibition curve with a large enough effect in the signal ratio in the repeat runs, not every such curve was filed as active; the % refers to the signal ratio)
Outline: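 Antagonist mode with agonist R5020 at 1 nM final and 16 hr incubation at 37C. Reporter was beta-lactamase driven by UAS in HEK293T (PR-UAS-bla), 2% charcoal-stripped serum; signal from LiveBLAzer FRET substrate, 2 hr at room temperature.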

[3] = qHTS assay to identify small molecule antagonists of the progesterone receptor (PR) signaling pathway - cell viability counter screen (AID 1346798); note: series mostly up to about 92 µM; nearly all actives have a fitted effect of over 50% in size
Outline: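 Cytotoxicity read as CellTiter-Glo luminescence (30 min, room temperature) in the same wells as the beta-lactamase readout. HEK293T PR-UAS-bla cells in charcoal-stripped 2% FBS received compound and R5020, then 16 h at 37C, 5% CO2.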

[4] = qHTS assay to identify small molecule agonists of the progesterone receptor (PR) signaling pathway - cell viability counter screen (AID 1346799; calls by dose curve; note: nearly all actives have a fitted effect of over 45% in size)
Outline: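 Cytotoxicity measured by CellTiter-Glo luminescence (30 min, RT) in the same wells as the PR beta-lactamase agonist read. Those HEK293T cells had 16 h compound treatment at 37 C in 2% charcoal-stripped FBS medium.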

[5] = qHTS assay to identify small molecule antagonists of the TGF-beta/Smad signaling pathway - cell viability counter screen (AID 1346824); note: nearly all actives have a fitted effect of over 50% in size
Outline: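 SBE-bla HEK 293T cells, incubated overnight, then compound plus 0.25 ng/mL TGF-beta1 (stock added) for 5 hr at 37 C. Viability was read in the same wells by CellTiter-Glo luminescence after 30 min at room temperature.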

[6] = qHTS assay to identify small molecule agonists of the TGF-beta/Smad signaling pathway - cell viability counter screen (AID 1346829); note: top concentration of the series differs between compounds; nearly all actives have a fitted effect of over 45% in size
Outline: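 Compound-treated SBE-bla HEK 293T cells (5 hr, 37 C) were assessed for viability with CellTiter-Glo in parallel with the reporter read.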

[7] = qHTS assay to identify small molecule agonists of the TGF-beta/Smad signaling pathway (AID 1346859; active = well fitted activation curve with a large enough effect in the signal ratio in the repeat runs, not every such curve was filed as active; the % refers to the signal ratio; note: series mostly up to about 77 µM)
Outline: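 Fluorescence (ex 405 nm; em 460 and 530 nm) was read 2 h after LiveBLAzer FRET substrate at RT. The preceding compound treatment of overnight-plated SBE-bla HEK293T cells lasted 5 h at 37 C.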

[8] = molecular target: Thyrotropin-releasing hormone receptor (Homo sapiens) (UniProt P34981); assay: qHTS assay to identify small molecule antagonists of the thyrotropin-releasing hormone receptor (TRHR) signaling pathway (AID 1346877; active = well fitted inhibition curve with a large enough effect in the repeat runs, not every such curve was filed as active; note: series mostly up to about 51 µM)
Chain of Thyrotropin-releasing hormone receptor (Homo sapiens) (P34981 whole entry, looked up): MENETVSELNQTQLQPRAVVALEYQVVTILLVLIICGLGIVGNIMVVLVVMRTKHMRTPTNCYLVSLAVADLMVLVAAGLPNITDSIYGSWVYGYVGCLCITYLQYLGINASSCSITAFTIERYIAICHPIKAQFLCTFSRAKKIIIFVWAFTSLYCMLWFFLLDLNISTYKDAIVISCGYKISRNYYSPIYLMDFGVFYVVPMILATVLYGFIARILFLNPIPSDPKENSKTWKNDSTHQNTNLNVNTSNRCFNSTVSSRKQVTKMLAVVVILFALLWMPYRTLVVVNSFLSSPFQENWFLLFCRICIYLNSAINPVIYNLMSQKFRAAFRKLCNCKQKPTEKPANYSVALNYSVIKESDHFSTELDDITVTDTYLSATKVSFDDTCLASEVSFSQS
Outline: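 Following an 18 h incubation at 37 °C and a 2 h calcium dye load, TRHR-HEK293 cells were exposed to compound (5 min, room temperature) and challenged with TRH, 1 nM final.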

[9] = molecular target: Thyrotropin-releasing hormone receptor (Homo sapiens) (UniProt P34981); assay: qHTS assay to identify small molecule agonists of the thyrotropin-releasing hormone receptor (TRHR) signaling pathway (AID 1346891; calls by dose curve; note: series mostly up to about 58 µM)
Outline: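 Agonist-mode intracellular calcium readout: kinetic fluorescence over 3 min at 1 s intervals after compound addition to TRHR-HEK293 cells (18 h seeded, 2 h dye-loaded at 37 C). Fifteen concentrations, triplicates.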

[10] = Human pregnane X receptor (PXR) small molecule agonists, qHTS cell viability counter screen (AID 1346977); note: nearly all actives have a fitted effect of over 50% in size
Outline: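 Same-well viability read: CellTiter-Fluor added after 23 hr compound exposure, fluorescence measured 1 hr later. Cells were PXR-Luc HepG2 seeded at 2,000/well in 5% charcoal-stripped FBS medium, rested 5 hr before dosing at 37 C.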

[11] = Caspase-3/7 induction in HepG2 cells by small molecules, qHTS assay (AID 1346978); note: nearly all actives have a fitted effect of over 15% in size
Outline: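 Wild-type HepG2 cells, 2,000/well, settled 5 hr at 37 C and 5% CO2, then compound-treated for 17 hr; caspase-3/7 activity read by luminescent Caspase-Glo 3/7 after 30 min at room temperature.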

[12] = Caspase-3/7 induction in CHO-K1 cells by small molecules, qHTS cell viability counter screen (AID 1346979); note: nearly all actives have a fitted effect of over 35% in size
Outline: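 Cytotoxicity counter screen: CellTiter-Fluor added to compound-treated wild-type CHO-K1 cells at 16 h (37C, 5% CO2), fluorescence measured 1 h later; same wells as caspase-3/7 measurement.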

[13] = Caspase-3/7 induction in CHO-K1 cells by small molecules, qHTS assay (AID 1346980); note: nearly all actives have a fitted effect of over 15% in size
Outline: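 Wild-type CHO-K1 cells exposed to compounds for 17hr at 37 C, 5% CO2. Caspase-3/7 activity then measured by Caspase-Glo 3/7 luminescence after 30min at room temperature.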

[14] = Caspase-3/7 induction in HepG2 cells by small molecules, qHTS cell viability counter screen (AID 1346981); note: series mostly up to about 92 µM; nearly all actives have a fitted effect of over 30% in size
Outline: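 Viability determined by CellTiter-Fluor fluorescence in HepG2 wells also used for the luminescent Caspase-Glo 3/7 read. Compounds were present for 16 hr at 37 C, 5% CO2 before reagent addition.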

[15] = molecular target: Nuclear receptor subfamily 1 group I member 2 (Homo sapiens) (UniProt O75469); assay: Human pregnane X receptor (PXR) small molecule agonists, qHTS assay (AID 1346982); note: nearly all actives have a fitted effect of over 35% in size
Chain of Nuclear receptor subfamily 1 group I member 2 (Homo sapiens) (O75469 whole entry, looked up): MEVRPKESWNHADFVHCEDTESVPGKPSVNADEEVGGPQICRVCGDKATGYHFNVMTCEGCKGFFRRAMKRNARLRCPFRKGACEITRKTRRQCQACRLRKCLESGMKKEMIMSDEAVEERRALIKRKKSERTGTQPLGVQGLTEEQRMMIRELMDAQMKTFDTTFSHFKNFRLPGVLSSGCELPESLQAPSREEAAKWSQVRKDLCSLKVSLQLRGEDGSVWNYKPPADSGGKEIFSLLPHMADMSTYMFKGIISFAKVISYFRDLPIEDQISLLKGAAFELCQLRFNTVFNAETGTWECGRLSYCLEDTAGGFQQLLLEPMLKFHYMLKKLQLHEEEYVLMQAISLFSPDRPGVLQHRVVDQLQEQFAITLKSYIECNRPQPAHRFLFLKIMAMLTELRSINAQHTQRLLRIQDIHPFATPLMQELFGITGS
Outline: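 Compound-induced hPXR transactivation of a CYP3A4 luciferase reporter was scored in HepG2 PXR-Luc cells over 24 hr at 37 C, 5% CO2, by luminescence.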

[16] = molecular target: Cytochrome P450 2D6 (Homo sapiens) (UniProt P10635); assay: Cytochrome P450 Family 2 Subfamily D Member 6 (CYP2D6) small molecule antagonists: luciferase reporter qHTS assay (AID 1671196); note: series mostly up to about 120 µM; nearly all actives have a fitted effect of over 50% in size
Chain of Cytochrome P450 2D6 (Homo sapiens) (P10635 whole entry, looked up): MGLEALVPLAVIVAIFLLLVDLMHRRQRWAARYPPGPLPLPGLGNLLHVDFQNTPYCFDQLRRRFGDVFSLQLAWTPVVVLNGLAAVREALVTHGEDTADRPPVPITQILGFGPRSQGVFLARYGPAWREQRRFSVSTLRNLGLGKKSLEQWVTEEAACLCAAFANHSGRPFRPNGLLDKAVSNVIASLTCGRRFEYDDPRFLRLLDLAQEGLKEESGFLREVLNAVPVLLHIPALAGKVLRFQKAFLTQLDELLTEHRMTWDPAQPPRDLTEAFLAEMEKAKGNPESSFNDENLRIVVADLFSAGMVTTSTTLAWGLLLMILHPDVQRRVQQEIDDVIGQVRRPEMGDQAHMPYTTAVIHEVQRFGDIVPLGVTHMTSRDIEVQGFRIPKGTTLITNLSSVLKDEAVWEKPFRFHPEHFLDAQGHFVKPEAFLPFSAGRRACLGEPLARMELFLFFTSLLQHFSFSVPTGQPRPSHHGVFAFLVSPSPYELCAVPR
Outline: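 Each well received CYP2D6 with its proluciferin substrate and chemical, sat 10 min, then got NADPH regeneration solution for 1 h at room temperature. Luminescence in RLU served as the activity measure.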

[17] = molecular target: Cytochrome P450 2C19 (Homo sapiens) (UniProt P33261); assay: Cytochrome P450 Family 2 Subfamily C Member 19 (CYP2C19) small molecule antagonists: luciferase reporter qHTS assay (AID 1671197); note: series mostly up to about 120 µM; nearly all actives have a fitted effect of over 65% in size
Chain of Cytochrome P450 2C19 (Homo sapiens) (P33261 whole entry, looked up): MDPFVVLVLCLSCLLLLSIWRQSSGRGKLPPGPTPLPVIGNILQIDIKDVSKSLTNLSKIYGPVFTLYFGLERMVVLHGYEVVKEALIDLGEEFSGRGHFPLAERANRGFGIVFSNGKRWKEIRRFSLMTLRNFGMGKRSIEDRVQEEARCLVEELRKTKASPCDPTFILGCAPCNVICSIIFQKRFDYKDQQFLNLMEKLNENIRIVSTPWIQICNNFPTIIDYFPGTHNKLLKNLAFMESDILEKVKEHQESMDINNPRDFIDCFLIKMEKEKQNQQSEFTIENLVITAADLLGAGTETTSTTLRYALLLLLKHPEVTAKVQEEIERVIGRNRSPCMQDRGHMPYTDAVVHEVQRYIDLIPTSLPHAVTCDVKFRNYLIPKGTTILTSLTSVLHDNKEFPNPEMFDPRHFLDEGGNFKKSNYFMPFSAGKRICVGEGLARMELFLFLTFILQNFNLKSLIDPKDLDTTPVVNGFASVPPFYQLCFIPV
Outline: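 P450-Glo CYP2C19 screening system; proluciferin substrate; DMSO compound stocks; 10 min RT preincubation; NADPH regeneration, 1 h at 37C; luciferin detection reagent, 20 min RT; luminescence as RLU.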
% is set by controls: 0 for no effect and ±100 for the full control effect.

NCC(=O)O
inactive: activation [1] -0.192% [at 19 µM] | activity change, negative = inhibition [2] 9.41% [at 18.9 µM] | activity change, negative = cytotoxicity [3] -3.8% [at 18.9 µM] | activity change, negative = cytotoxicity [4] 27.9% [at 19 µM] | viability change, negative = cytotoxic [5] -5.27% [at 15.8 µM] | activity change, negative = cytotoxicity [6] 0.104% [at 15.8 µM] | activation [7] -0.809% [at 15.8 µM] | activity, negative = inhibition [8] -3.84% [at 10.5 µM] | activation [9] -0.0833% [at 11.8 µM] | activity change, negative = cytotoxicity [10] 14.5% [at 19 µM] | caspase activation [11] -0.745% [at 19 µM] | activity change, negative = cytotoxicity [12] 7.68% [at 19 µM] | caspase-3/7 activation [13] -1.83% [at 19 µM] | activity change, negative = cytotoxicity [14] 4.32% [at 19 µM]

C=CC(=O)OCCOc1ccccc1
inactive: Potency [1] | Potency [2] | Potency [3] | Potency [4] | Potency [5] | outcome [6] | Potency [7] | outcome [8] | Potency [9] | Potency [10] | Potency [11] | Potency [13] | Potency [14]

NS(=O)(=O)c1ccc(N2CCCCS2(=O)=O)cc1
inactive: Potency [1] | Potency [2] | Potency [3] | Potency [4] | Potency [5] | outcome [6] | Potency [7] | outcome [8] | Potency [9] | Potency [10] | Potency [11] | Potency [12] | Potency [13] | Potency [14] | Potency [15] | Potency [16] | Potency [17]

CCCCCCCCCCCC(=O)OC[C@@H](O)[C@H]1OC[C@H](OCCO)[C@H]1OCCO
inactive: Potency [1] | Potency [2] | Potency [3] | Potency [4] | Potency [5] | outcome [6] | Potency [7] | outcome [8] | Potency [9] | Potency [10] | Potency [11] | Potency [12] | Potency [13] | Potency [14] | Potency [16]
